Compound activity from PubChem BioAssay.
Compounds with a hit are over-represented: about 1.7% of the library has one in this group of screens.
GLP-1R agonist = qHTS of GLP-1 Receptor Agonists. hit rate 0.007% among 380,000. AID 624172, 2012. Glucagon-like peptide 1 receptor (Homo sapiens), P43220. Potency, µM (doses to about 45.6 µM), for the others: at the top dose activation, actives largely listed as activators. HEK293 GLP-1R CRE-luciferase, luminescence, 4-6 h; cells express a hypersensitive GLP-1R form; also: % of control where 0% means no effect
Target sequence (P43220 whole entry, looked up): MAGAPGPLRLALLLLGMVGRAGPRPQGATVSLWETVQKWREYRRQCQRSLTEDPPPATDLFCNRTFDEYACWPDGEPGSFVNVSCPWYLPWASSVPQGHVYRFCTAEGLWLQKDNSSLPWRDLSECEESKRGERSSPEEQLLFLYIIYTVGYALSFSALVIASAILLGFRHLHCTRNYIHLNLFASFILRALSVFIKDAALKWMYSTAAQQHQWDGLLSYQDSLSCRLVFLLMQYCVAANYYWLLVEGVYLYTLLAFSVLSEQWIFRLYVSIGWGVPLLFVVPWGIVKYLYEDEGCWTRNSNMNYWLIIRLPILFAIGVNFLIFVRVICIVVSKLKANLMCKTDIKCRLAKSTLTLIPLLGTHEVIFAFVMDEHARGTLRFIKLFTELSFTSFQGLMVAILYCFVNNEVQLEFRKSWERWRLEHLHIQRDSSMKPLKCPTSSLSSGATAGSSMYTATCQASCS
HEK293 tox = qHTS of GLP-1 Receptor Inverse Agonists: Cytotox Screen. HEK293 cAMP-luciferase reporter cells, luminescence, 24 h. Potency, µM (titrated, usually from 38.3 µM), without a hit: at the highest dose activity change, negative = inhibition, usual class: inhibitors. hit rate 0.13% among 410,000;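 also: loss of luciferase light is scored as toxicity; % is scaled to controls: 0 for no effect and ±100 for the full control effect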
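Cells in DMEM/10% Nu serum/1% pen-strep, 1536-well format. Pre-incubated 12 h, dosed with 23 nL compound, incubated a further 24 h. Luciferase detection, 12 min at room temp, luminescence.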
GLP-1R inv ag = qHTS of GLP-1 Receptor Inverse Agonists (Inhibition Mode). Glucagon-like peptide 1 receptor (Homo sapiens), P43220. HEK293 GLP-1R CRE-luciferase, luminescence, 24 h; GLP-1R form is constitutively active. Potency, µM (series often up to 38.3 µM), for inactives: top-dose activity change, negative = inhibition, hits mostly inhibitors. hit rate 1.6% among 410,000. AID 624417, 2012; also: % is scaled to controls: 0 for no effect and ±100 for the full control effect; nearly all actives have a fitted effect of over 55% in size
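Readout was luciferase luminescence, measured 12 min after detection reagent at room temperature. Beforehand, GLP-1R reporter HEK293 cells had sat 12 h, then received compounds for 24 hr at 37 deg C.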
Numbers without * were called inactive; i = inactive; ? = inconclusive; nt = no result shown; ! = not confirmed by another sample; [ ] = remark or other dose. Calls follow the shape of the dose curve; as a rule, active = well fitted curve in the direction sought with a large enough effect; inconclusive = small, poorly fitted or top-dose-only effect, or another doubt; inactive = no such curve, though single readings can be large; an effect the other way counts as inactive or inconclusive. Potency is read from the fitted curve at half-maximal effect.

SMILES | GLP-1R agonist | HEK293 tox | GLP-1R inv ag
COc1cc([C@@H]2c3cc4c(cc3[C@@H](O[C@@H]3O[C@H]5CO[C@H](C)O[C@H]5[C@H](O)[C@@H]3O)[C@H]3COC(=O)[C@H]23)OCO4)cc(OC)c1OP(=O)(O)O | 11% | nt | nt
CCC(C)N1C(=O)CN(C2CCCCCC2)C(=O)C1c1ccccc1F (stereo not given) | 6% | -10% | 0%
CCOc1ccc(/C=N/NC(=O)Cc2csc(Nc3cccc(C(F)(F)F)c3)n2)c(OCC)c1 | -5% | -21% | ?
COc1ccccc1CNCc1cc(OC)c(OC)cc1OC | -9% | 1% | 1%
COc1ccc(-c2nn(C)c3sc(C(=O)Nc4cccc(F)c4)cc23)cc1OC | nt | -8% | ?
O=C(CSc1nnc(Cc2cccs2)n1C1CCCCC1)N1CCCc2ccccc21 | 1% | ? | 3.5µM*
Cc1cccc(-n2c(=O)c3c4c(sc3n3c(C)nnc23)CCCC4)c1 | nt | -8% | 10%
Cc1ccc(-n2ncc3c(NC4CCCCC4)ncnc32)cc1C | nt | -5% | ?
CCC(=O)N1c2ccc(S(=O)(=O)NCc3cccc(OC)c3)cc2CC1C (stereo not given) | -1% | 3% | 7%
O=C(NCC(c1cccs1)N1CCOCC1)c1cn(-c2ccccc2)nc1-c1ccc(Cl)cc1 (stereo not given) | -9% | 9% | -16%
O=C(NCc1ccco1)c1[nH]c(C(F)(F)F)nc1-c1ccccc1 | -1% | -11% | 14%
FC(F)(F)c1cc(CCN2CCNC[C@@H]2CC2CCCCC2)cc(C(F)(F)F)c1 | -11% | 0% | 9%
COc1nc(SC)nc(Cl)c1Cc1ccc(OC(C)C)cc1 | 3% | 43% | ?
O=C(c1ccco1)N(Cc1ccc(Cl)cc1)Cc1ccco1 | -6% | -5% | ?
Cc1ccc(CNC(=O)CCCCn2c(=O)c3ccccc3n(Cc3ccc(C)cc3)c2=O)cc1 | -1% | 1% | 16%
Oc1ccc(/C=C/c2ccc3ccccc3n2)cc1 | 20% | 176% | ?
O=C(Nc1ccc(Cn2cccn2)cc1)c1ccc(COc2ccc(Br)cc2)cc1 | -7% | 5% | 4%
Clc1cccc(-n2ncc3c(NC4CCCCCC4)ncnc32)c1 | nt | -32% | 10µM*
COc1ccc(NC(=O)c2cccc(N3C(=O)C4C5C=CC(C6CC56)C4C3=O)c2)cc1 (stereo not given) | -3% | 0% | 12%
C(=C1NCCN1)c1cccc2ccccc12 | -3% | nt | nt
CC(C)(C)OC(=O)N1CCC(c2c(C(=O)NCCN3CCc4ccccc4C3)cnn2-c2ccc(F)cc2)CC1 | nt | 0% | ?
COc1ccc2[nH]c3c(c2c1)CCN1C(=O)C(CC(=O)NCc2ccc(OC)c(OC)c2)C[C@H](C(=O)N2CCCCC2)[C@@]31CCc1ccccc1 (stereo not given in full) | 2% | 2% | 7%
CCOC(=O)c1nc(C)nc(Sc2n[nH]c(-c3cc(Cl)cc(Cl)c3)n2)c1C | 0% | -2% | 19%
Cc1nnc(SCC(=O)NC2CCCCC2)n1-c1ccccc1 | 0% | 1% | 13%
Cc1ccccc1Cn1nc(C)c(NC(=O)c2noc3c2CC(C(C)(C)C)CC3)c1C (stereo not given) | 7% | -38% | 10µM*
SMILES | GLP-1R agonist | HEK293 tox | GLP-1R inv ag
Cc1c(O)ccc2c(CN3CCN(C/C=C/c4ccccc4)CC3)cc(=O)oc12 | 7% | i | 3.5µM*
CCOc1ccccc1NC(=O)CSc1n[nH]c(N)n1 | -2% | -22% | 35%
O=C1CN(C(=O)c2ccc(Br)o2)C(c2ccc(F)cc2)c2cc(Cl)ccc2N1 (stereo not given) | -4% | -11% | 3.5µM*
COc1cccc(NC(=O)N2CCc3nc(NCc4cccc(Oc5ccccc5)c4)ncc3C2)c1 | -1% | -22% | 10µM*
O=C(c1ccc(Cl)c(Cl)c1)N1CCC(=O)N(C(COCc2cccc(Cl)c2)Cc2ccccc2)CC1 (stereo not given) | -5% | -17% | 4µM*
COCCn1c(C)cc(C(=O)COC(=O)c2cccc(O)c2)c1C | -8% | 0% | 0.89µM*
CCCCNc1ncnc2c1cnn2-c1ccccc1 | -2% | ? | ?
C=C(CN(C)C)C(=O)c1cc(C)ccc1C | -14% | ? | ?
CCC(=O)c1ccccc1OCCCN1CCC(Cc2ccccc2)CC1 | 8% | ? | 7.9µM*
O=[N+]([O-])c1ccc(Sc2cccc3cccnc23)c([N+](=O)[O-])c1 | 0% | 3.2µM* | ?
Cc1nc(C(=O)N2CCc3c([nH]c4ccccc34)C2c2cc(F)ccc2F)cs1 (stereo not given) | ? | 4% | 11µM*
S=C(Nc1ccc(Nc2ccccc2)cc1)Nc1ccccn1 | 13% | ? | 2.2µM*
c1ccc(-c2noc(-c3cccnc3NCc3ccco3)n2)cc1 | nt | 8% | 68%
S=C(NCc1ccccc1Cl)Nc1ccccc1Cl | 18% | -2% | ?
CCCCNC(=S)NNC(=O)CCn1nc(C)c(Br)c1C | 8% | 5.6µM* | 0%
S=C(NC1CCCCC1)N(CCc1nc2ccccc2[nH]1)C1CCCC1 | -5% | ? | 10µM*
C=CCn1c(SCC(=O)Nc2c(C)n(C)n(-c3ccccc3)c2=O)nc2sc(C)c(C)c2c1=O | 10% | -3% | 4%
COc1cccc(C2CC(c3c(-c4ccccc4)c4cc(Cl)ccc4[nH]c3=O)=NN2S(C)(=O)=O)c1OC (stereo not given) | -18% | -4% | ?
Cc1ccc(C(=O)NCC(c2ccco2)S(=O)(=O)c2cccs2)cc1C (stereo not given) | nt | 2% | -27%
COc1ccccc1NS(=O)(=O)c1cccc(NC(=O)Nc2ccccc2)c1 | -10% | ? | 5.6µM*
O=C(c1cccc(NS(=O)(=O)c2ccc(F)c(F)c2)c1)N1CCN(C(c2ccccc2)c2ccccc2)CC1 | -7% | 8% | 4µM*
COc1cccc(CNc2nc3cc(-c4cccc(C(F)(F)F)c4)sc3c(=O)n2C)c1 | 11% | 4% | -19%
COc1ccc(C(=O)/C=C2\C(=O)Nc3ccc(Br)cc32)cc1 | -14% | ? | ?
O=C(CN1CCCN(S(=O)(=O)c2ccc(F)cc2)CC1)Nc1cccc(F)c1 | 9% | 0% | ?
OCCC1CN(Cc2nc(-c3ccccc3)cs2)CCN1CCc1ccccc1 (stereo not given) | 9% | -29% | 10µM*
O=C(Oc1cccc2cccnc12)c1cccc(N2C(=O)C3C4CCC(C4)C3C2=O)c1 (stereo not given) | 1% | 2.5µM* | 2.8µM*
Cc1cc(C)n2c(Nc3ccc4c(c3)OCCO4)c(CCc3ccccc3)nc2n1 | 9% | -12% | 13%
